G9a block: qHTS Assay for Inhibitors of Histone Lysine Methyltransferase G9a; Histone-lysine N-methyltransferase EHMT2 (Homo sapiens), Q96KQ7; G9a H3K9 monomethylation, AlphaScreen, 2 h; Potency, µM (titrated, usually from 102 µM), without a hit: at the top dose activity, negative = inhibition, actives largely listed as inhibitors; actives 8.8% (n = 350,000); further: potency means the concentration at half of the fitted maximal effect; on the % scale 0 is the no-effect control and ±100 the full control effect; nearly all actives have a fitted effect of over 75% in size
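AlphaScreen detection with an anti-monomethyl H3K9 antibody quantified product after a 2 h room-temperature reaction containing 500 nM biotinylated H3K9 peptide, 20 µM SAM and 20 nM enzyme, which had been preincubated 15 min with compound.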
HP1b chromo inh: HTS for Inhibitors of HP1-beta Chromodomain Interactions with Methylated Histone Tails | Chromobox protein homolog 1 (Homo sapiens), P83916 | AlphaScreen HP1-beta / biotin-H3K9me3 peptide binding | Potency, µM (top dose mostly 114 µM), for the others: at the top dose activity change, negative = inhibition, actives largely listed as inhibitors | actives 0.56% (n = 390,000) | AID 540317, 2011; further: potency means the concentration at half of the fitted maximal effect; nearly all actives have a fitted effect of over 70% in size
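HP1-beta protein (50 nM final) preincubated 30 min at room temperature with biotinylated H3(1-18)K9me3 peptide (50 nM) in PBS pH 7.4, 0.01% Tween-20, then compound added for 30 min. AlphaScreen streptavidin donor/nickel chelate acceptor beads (10 ug/mL final), 30 min dark, luminescence read.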
BAZ2B block: qHTS Assay for Inhibitors of BAZ2B; Bromodomain adjacent to zinc finger domain protein 2B (Homo sapiens), Q9UIF8; AlphaScreen BAZ2B-H3K14Ac peptide displacement; Potency, µM (titrated, usually from 114 µM), inactives show at the top dose activity change, negative = inhibition, actives largely listed as inhibitors; actives 4.4% (n = 360,000); AID 504333, 2011; further: potency means the concentration at half of the fitted maximal effect; on the % scale 0 is the no-effect control and ±100 the full control effect; nearly all actives have a fitted effect of over 60% in size
Target sequence (Q9UIF8 whole entry, looked up, the tested form may be a part): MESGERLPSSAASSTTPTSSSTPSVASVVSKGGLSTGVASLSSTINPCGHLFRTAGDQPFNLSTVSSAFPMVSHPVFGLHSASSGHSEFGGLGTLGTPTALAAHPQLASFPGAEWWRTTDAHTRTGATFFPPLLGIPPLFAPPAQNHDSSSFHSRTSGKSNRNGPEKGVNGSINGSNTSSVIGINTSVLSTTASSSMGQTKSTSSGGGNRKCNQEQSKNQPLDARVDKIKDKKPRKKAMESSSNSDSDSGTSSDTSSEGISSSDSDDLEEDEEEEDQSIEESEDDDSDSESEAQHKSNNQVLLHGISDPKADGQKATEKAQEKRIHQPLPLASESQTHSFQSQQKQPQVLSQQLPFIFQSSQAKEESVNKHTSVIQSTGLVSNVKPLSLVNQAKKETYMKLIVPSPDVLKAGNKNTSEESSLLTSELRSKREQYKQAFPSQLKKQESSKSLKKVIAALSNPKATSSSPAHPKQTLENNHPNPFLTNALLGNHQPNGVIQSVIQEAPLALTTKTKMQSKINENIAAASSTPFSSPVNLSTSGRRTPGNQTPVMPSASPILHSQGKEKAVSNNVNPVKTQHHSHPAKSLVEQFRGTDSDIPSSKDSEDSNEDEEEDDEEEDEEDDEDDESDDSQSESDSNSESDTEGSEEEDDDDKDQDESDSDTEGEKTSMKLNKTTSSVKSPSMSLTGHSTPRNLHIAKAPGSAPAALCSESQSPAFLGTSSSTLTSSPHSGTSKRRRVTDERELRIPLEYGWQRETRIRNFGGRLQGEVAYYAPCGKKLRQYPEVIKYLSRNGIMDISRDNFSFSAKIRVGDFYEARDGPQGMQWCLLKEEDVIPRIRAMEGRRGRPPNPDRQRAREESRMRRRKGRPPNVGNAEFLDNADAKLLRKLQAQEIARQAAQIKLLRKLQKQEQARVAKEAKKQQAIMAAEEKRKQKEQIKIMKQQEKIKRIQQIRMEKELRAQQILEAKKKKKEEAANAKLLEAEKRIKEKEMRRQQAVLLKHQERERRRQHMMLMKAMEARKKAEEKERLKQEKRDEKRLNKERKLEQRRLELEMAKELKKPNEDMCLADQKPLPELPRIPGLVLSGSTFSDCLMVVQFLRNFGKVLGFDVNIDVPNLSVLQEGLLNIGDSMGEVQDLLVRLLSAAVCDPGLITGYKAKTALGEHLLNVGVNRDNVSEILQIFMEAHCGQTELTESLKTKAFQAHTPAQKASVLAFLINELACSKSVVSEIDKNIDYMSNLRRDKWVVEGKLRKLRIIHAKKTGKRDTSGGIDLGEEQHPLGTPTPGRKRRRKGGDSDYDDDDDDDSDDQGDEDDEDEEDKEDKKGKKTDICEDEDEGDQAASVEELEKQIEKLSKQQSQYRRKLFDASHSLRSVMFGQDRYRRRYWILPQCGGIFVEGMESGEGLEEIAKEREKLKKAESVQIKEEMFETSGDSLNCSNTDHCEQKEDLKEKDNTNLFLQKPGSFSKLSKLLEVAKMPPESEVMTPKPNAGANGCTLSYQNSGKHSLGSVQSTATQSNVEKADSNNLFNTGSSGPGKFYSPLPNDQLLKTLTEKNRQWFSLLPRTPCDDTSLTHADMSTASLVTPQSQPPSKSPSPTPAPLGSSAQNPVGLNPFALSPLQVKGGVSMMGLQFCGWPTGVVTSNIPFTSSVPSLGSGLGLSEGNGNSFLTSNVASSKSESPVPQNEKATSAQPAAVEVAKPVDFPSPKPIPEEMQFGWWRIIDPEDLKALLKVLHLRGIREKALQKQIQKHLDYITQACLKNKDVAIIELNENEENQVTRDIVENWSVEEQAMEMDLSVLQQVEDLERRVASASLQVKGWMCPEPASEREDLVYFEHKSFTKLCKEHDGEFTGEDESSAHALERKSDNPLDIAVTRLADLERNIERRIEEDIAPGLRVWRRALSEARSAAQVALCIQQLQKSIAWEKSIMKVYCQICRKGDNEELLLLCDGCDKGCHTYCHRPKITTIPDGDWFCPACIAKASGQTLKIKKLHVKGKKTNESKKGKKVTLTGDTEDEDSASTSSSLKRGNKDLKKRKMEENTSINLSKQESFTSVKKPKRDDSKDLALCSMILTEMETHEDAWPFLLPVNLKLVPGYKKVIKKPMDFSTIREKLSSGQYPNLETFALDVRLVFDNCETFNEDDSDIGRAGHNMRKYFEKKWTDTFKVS
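BAZ2B (50 nM) with biotin-H3(5-23)K14Ac peptide (50 nM) in PBS pH 7.4, 0.01% Tween-20, preformed 30 min, then compound 30 min at room temperature; top concentration 110uM. AlphaScreen streptavidin donor/nickel chelate acceptor beads (10 ug/mL final), 20 min dark, signal read.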
Six1-Eya2 inh: qHTS Assay for Inhibitors of the Six1/Eya2 Interaction | AID 651725, 2012 | activity change, % (no concentration beside the values) | AlphaScreen GST-Six1/His-Eya2 binding, biochemical; active compounds read low | actives 0.56% (n = 360,000); in the data active means activity change below about -65%; inconclusive means mostly about -30% to -63%; further: on the % scale 0 is the no-effect control and ±100 the full control effect
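Six1/Eya2 binding was read as AlphaScreen signal after compounds were pinned into GST-Six1 plus His-tagged Eya2 (5X stock 250/500 nM) in pH 8.0 Tris/NaCl/TCEP buffer, beads added, then incubated 1 h, 37 C, dark.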
CtBP-E1A blk: qHTS Assay for Inhibitors of the CtBP/E1A Interaction | actives 0.49% (n = 340,000) | AlphaScreen GST-E1A/His-CtBP binding, 1536-well; active compounds read low | CtBP / adenovirus E1A interaction (AlphaScreen) | activity change, % (concentration not given with the values); in the data active means activity change below about -65%; inconclusive means mostly about -30% to -63%; further: on the % scale 0 is the no-effect control and ±100 the full control effect
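GST-E1A and His-tagged CtBP (125 nM each as 5X stock) were preincubated with pin-transferred compound for 2 h at 37 °C in the dark, then glutathione donor and nickel acceptor beads were added for 1 h before AlphaScreen reading.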
JMJD2A Tudor: qHTS Assay for Inhibitors of JMJD2A-Tudor Domain | Lysine-specific demethylase 4A (Homo sapiens), O75164 | AlphaScreen JMJD2A-Tudor / H3K4me3 peptide binding | Potency, µM (highest dose often 114 µM), for inactives: at the top dose activity change, negative = inhibition, most hits filed as inhibitors | actives 4.4% (n = 390,000) | AID 504339, 2011; further: potency means the concentration at half of the fitted maximal effect; on the % scale 0 is the no-effect control and ±100 the full control effect; nearly all actives have a fitted effect of over 50% in size
Active calls of the source: *; ? = inconclusive; · = no result given; ! = repeats disagree; [ ] = dose if it differs, or a comment. Hits are enriched below; roughly 10% of the tested compounds scored in any of these assays. Unless noted, the call rests on the fitted dose curve; in most records, active means well fitted inhibition curve with a large enough effect; inconclusive means small, poorly fitted or top-dose-only effect; inactive means no such curve, though single readings can be large or run the other way.

SMILES	G9a block	HP1b chromo inh	BAZ2B block	Six1-Eya2 inh	CtBP-E1A blk	JMJD2A Tudor
CC(=O)c1c(C)[nH]c(C(=O)Nc2ccc(Cl)c(S(=O)(=O)N(C)C)c2)c1C	-21%	15%	?	-1	·	-35%
Cc1ccc(Nc2nnc(SCC(=O)Nc3ncc(C(F)(F)F)cc3Cl)s2)cc1	7.1µM*	19%	-20%	-1	4	-23%
CCC1(CC)Cc2ccccc2C(CC(=O)N2CCOCC2)=N1	40µM*	-24%	56µM*	-7	0	22µM*
CCOc1cc(Br)c(C2C(C(=O)OC)=C(C)NC3=C2C(=O)c2ccccc23)cc1OCC (stereo not given)	18µM*	-25%	32µM*	·	·	-30%
CC1(C)Cc2[nH]c(=S)c(C#N)cc2CO1	0.71µM*	-19%	25µM*	-1	-3	6.3µM*
Fc1ccccc1-n1cn[nH]c1=S	10µM*	30%	-10%	1	·	28µM*
CCOC(=O)N1CCN(C2=C(NS(=O)(=O)c3ccc(NC(C)=O)cc3)C(=O)c3ccccc3C2=O)CC1	28µM*	-11%[57 µM]	45µM*	-18	·	?
COc1ccc2c(c1)c1ccc3c(c1n2C)C(=O)C=CC3=O	1.8µM*	6.3µM*	?	-69*	·	40µM*
Cc1nnc(SCC2=C(C(=O)O)N3C(=O)C(NC(=O)C(C)n4nc(C(F)(F)F)cc4C)C3SC2)s1 (stereo not given)	?	25%	50µM*	-13	2	63µM*
CCc1cc(C(c2ccc(OC)c(OC)c2)N2CCOCC2)c(NC(=O)c2ccccc2)s1 (stereo not given)	32µM*	?	35µM*	-4	5	50µM*
Cc1cc(-c2n[nH]c(=S)n2/N=C/c2cccc(O)c2)n[nH]1	2.2µM*	?	-20%	4	-3	3.2µM*
Cc1nc2ccc(C(=O)O)cc2c2c1CC(CN)O2 (stereo not given)	79µM*	1%	-11%	3	·	?
C=CCc1ccc(OCCOCCNCCCC)c(OC)c1	?	?	50µM*	-5	0	4µM*
CC1=NN(c2nc(-c3ccc(C)cc3)cs2)C(=O)C1N=Nc1ccc2ccccc2c1 (stereo not given)	1µM*	-28%	?	-20	-12	?
CC(=O)/C(=N/Nc1ccccc1)N1CCOCC1	-19%[59 µM]	33%	3%	-1	5	-16%
COc1ccc(CN2CCN(C(C)C(=O)NC(C)c3ccc(F)cc3)CC2)cc1F (stereo not given)	-2%	23%	-4%	-12	6	-7%
CC(C)NC(=O)N1CCCC2(CCN(S(=O)(=O)c3ccccc3)CC2)C1	3%[12.7 µM]	·	·	·	·	·
Cc1nnc(N2CCN(c3cccc(Cl)c3)CC2)c2c1nnn2Cc1ccc(F)cc1	0%[59 µM]	46%	-1%	·	·	-19%
CC(C)(C)c1cn(-c2ccc(F)cc2)c(=S)[nH]1	1.4µM*	23%	-7%	-6	0	25µM*
Cc1ccn2c(=O)cc(CSc3nnc(C)s3)nc2c1	6%[59 µM]	21%[57 µM]	4%	·	·	5%
CCn1c(CNC(=O)c2cccs2)n[nH]c1=S	?	?	9%	0	4	8.9µM*
S=C(NCCN1CCOCC1)N/N=C/c1cccs1	31%[2.33 µM]	30%	-11%	-1	·	-27%
Cc1ccc(CN(Cc2cc3cc4c(cc3[nH]c2=O)OCCO4)Cc2nnnn2Cc2ccco2)cc1	13µM*	-16%	-32%	-10	-19	-35%
O=C(Nc1ccccc1F)c1ccc2ncsc2c1	45µM*	47%	7%	18	·	-10%
COc1ccc(-n2nnnc2C2CCN(S(=O)(=O)c3cccc(C(F)(F)F)c3)CC2)cc1	-1%[59 µM]	34%	2%	·	·	-3%
CC1Cc2cc(S(=O)(=O)CCC(=O)NCc3ccccc3Cl)ccc2N1C(=O)C1CC1 (stereo not given)	1%[59 µM]	43%	-3%	·	·	11%
COC(=O)C1=C(C)NC(C)=C(C(=O)OC)C1c1cc2ccc(C)cc2[nH]c1=O	?	62%	-7%	-11	-9	-17%[57.1 µM]

From PubChem
